This is an account of results in PubChem BioAssay (NCI).

SMILES strings stand for the structures. This is part of a sample that, as a whole, favours compounds with a hit. Of some 83,000 tested, about 20% had one in any assay.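 Note: values are percent growth. 100 is the growth of untreated cells, values between 100 and 0 indicate rising inhibition; between -100 and 0 indicates cell death.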 Unmarked numbers belong to inactive results. Active and inactive are the calls of the source. How the source made its calls: active means growth percent below 10; inactive means the rest.

Some test systems named below: HCT-15 colon; HT29 colon; SNB-75 CNS; SNB-19 CNS; U251 CNS; PC-3 prostate; SK-MEL-5 melanoma; UACC-62 melanoma; LOX IMVI melanoma; SK-MEL-28 melanoma; SK-MEL-2 melanoma; EKVX NSCLC; SN12C renal; UO-31 renal; TK-10 renal; ACHN renal; CAKI-1 renal; A498 renal; CCRF-CEM leukemia; MOLT-4 leukemia.
Holding throughout (test): NCI-60 one-dose screen, 48 h (100 = growth as untreated, 0 = no growth, -100 = all killed)
What all share (conditions): 10 µM unless noted

Turning to `C=C1C(=O)O[C@H]2[C@H]1CC/C(COC(=O)NCc1ccc(Cn3c(=O)sn(CCCC)c3=O)cc1)=C\CC[C@@]1(C)O[C@@H]21`, the growth was 24.4% with HCT-15 colon; 0.335% (active) in the test on HT29 colon; 82.7% in the test with SNB-75 CNS; 100% in the test with SNB-19 CNS; 60.4% in the test on U251 CNS; 59.9% in the test on PC-3 prostate. Moreover, the growth is 96.3% in the test with SK-MEL-5 melanoma; 53.3% with UACC-62 melanoma; 26.8% in the test on LOX IMVI melanoma; 55.5% in the test with SK-MEL-28 melanoma; 81.5% with SK-MEL-2 melanoma; 91.1% in the test on EKVX NSCLC. Moreover, the growth in the test on SN12C renal is 49.5%; with UO-31 renal it was 3.12% (active); with TK-10 renal it was 14.7%; in the test on ACHN renal it was 15.2%; in the test on CAKI-1 renal, 40.6%; in the test with A498 renal, 100%. Also, the growth in the test with CCRF-CEM leukemia was -22.4% (active); with MOLT-4 leukemia, 1.1% (active).
Consider `Cc1nn(C)c2ncnc(Nc3ccccc3Br)c12`, for which the growth in the test with HCT-15 colon is 101%; in the test on HT29 colon, 97.7%; with SNB-75 CNS, 111%; in the test with SNB-19 CNS, 101%; in the test on U251 CNS, 95.3%; in the test on PC-3 prostate it was 102%. For the same compound, the growth in the test on SK-MEL-5 melanoma was 97.7%; in the test on UACC-62 melanoma it was 93.3%; with LOX IMVI melanoma, 101%; in the test with SK-MEL-28 melanoma, 102%; in the test on SK-MEL-2 melanoma, 100%; in the test on EKVX NSCLC, 60.6%. The growth is 98.8% with SN12C renal; 96.8% in the test with UO-31 renal; 97% in the test on TK-10 renal; 106% with ACHN renal; 102% with CAKI-1 renal; 71.4% with A498 renal. For the same compound, the growth with CCRF-CEM leukemia is 93.3%; in the test with MOLT-4 leukemia it was 95.9%.
With `CN1C(=O)N(C)C2C1NN=c1s/c(=C\c3ccccc3F)c(=O)n12` (stereo not given), the growth is 13.3% with HCT-15 colon; 2.25% (active) with HT29 colon; -4.89% (active) in the test with SNB-75 CNS; 24.1% in the test with SNB-19 CNS; 14.5% in the test with U251 CNS; 27.4% in the test with PC-3 prostate. Moreover, the growth with SK-MEL-5 melanoma was 16.7%; in the test on UACC-62 melanoma, 21%; in the test with LOX IMVI melanoma, 20.6%; in the test with SK-MEL-28 melanoma, 47.1%; in the test with SK-MEL-2 melanoma, 42.5%; with EKVX NSCLC it was 48.3%. In addition, the growth with SN12C renal is 26%; in the test with UO-31 renal it was 42.6%; in the test with TK-10 renal, 63.1%; with ACHN renal, 36.8%; in the test on CAKI-1 renal, 31.4%; in the test with A498 renal, 1.45% (active). The figures for the growth with CCRF-CEM leukemia and in the test with MOLT-4 leukemia were 11% and 15.8%, respectively.
As for `N#CC1=C(N)Oc2c(ccc3ccccc23)C1c1cc2ccccc2n2nnnc12` (stereo not given), the growth is 11.8% with HCT-15 colon; 8.73% (active) with HT29 colon; 8.82% (active) in the test on SNB-75 CNS; 26.2% in the test on SNB-19 CNS; 18.7% in the test with U251 CNS; 10.1% in the test with PC-3 prostate. Moreover, the growth was 7.97% (active) in the test on SK-MEL-5 melanoma; 25.4% with UACC-62 melanoma; 24.5% with LOX IMVI melanoma; 39.3% in the test with SK-MEL-28 melanoma; 12% in the test on SK-MEL-2 melanoma; 52.1% in the test on EKVX NSCLC. Moreover, the growth was 27.3% with SN12C renal; 25.9% in the test with UO-31 renal; 37.3% in the test on TK-10 renal; 22.7% with ACHN renal; 31.6% in the test on CAKI-1 renal; -2.46% (active) in the test on A498 renal. The results for the growth with CCRF-CEM leukemia and in the test with MOLT-4 leukemia were -5.43% (active) and 10.6%, respectively.
Turning to `O=C1CCc2c(sc3[nH]c(=S)n(-c4cc(C(F)(F)F)cc(C(F)(F)F)c4)c(=O)c23)C1`, the growth in the test with HCT-15 colon was -42.9% (active); in the test with HT29 colon, 0.73% (active); with SNB-75 CNS, -8.04% (active); in the test on SNB-19 CNS, 15.1%; in the test on U251 CNS, -22.4% (active); with PC-3 prostate it was -38.4% (active). For the same compound, the growth in the test with SK-MEL-5 melanoma was -88.9% (active); with UACC-62 melanoma, -12.9% (active); with LOX IMVI melanoma, 1.59% (active); in the test on SK-MEL-28 melanoma it was -16.8% (active); with SK-MEL-2 melanoma, -31.3% (active); in the test on EKVX NSCLC, -8.72% (active). For the same compound, the growth in the test with SN12C renal was 8.54% (active); in the test on UO-31 renal it was -57.5% (active); with TK-10 renal, 2.81% (active); with ACHN renal, 3.08% (active); with CAKI-1 renal, 0.877% (active); in the test with A498 renal, -18.2% (active). In addition, the growth is 1.71% (active) in the test with CCRF-CEM leukemia and 11% in the test on MOLT-4 leukemia.
Consider `COc1ccc2c(c1)c(-c1nc(-c3cn(C)c4ccncc34)cs1)cn2C`, for which the growth with HCT-15 colon is -22.1% (active); in the test with HT29 colon it was -58.1% (active); in the test with SNB-75 CNS, 120%; in the test on SNB-19 CNS, 20.9%; with U251 CNS, -74.9% (active); in the test on PC-3 prostate, -17.1% (active). Moreover, the growth is -22.8% (active) in the test with SK-MEL-5 melanoma; 107% with UACC-62 melanoma; -92.3% (active) in the test with LOX IMVI melanoma; 86.8% in the test on SK-MEL-28 melanoma; 112% in the test on SK-MEL-2 melanoma; -36.7% (active) in the test on EKVX NSCLC. For the same compound, the growth in the test with SN12C renal was 94.2%; in the test with UO-31 renal, 71.2%; in the test on TK-10 renal, 79.7%; in the test with ACHN renal it was 95%; with CAKI-1 renal it was 75.6%; with A498 renal, 90.9%. The growth in the test with CCRF-CEM leukemia is -27.9% (active); in the test with MOLT-4 leukemia, -31.1% (active).
As to `CCOC(=O)/C=C1\S/C(=N\Nc2cc(=O)[nH]c3ccc(OC)cc23)N(c2ccccc2)C1=O`, the growth in the test on HCT-15 colon is 93.3%; with HT29 colon, 108%; in the test with SNB-75 CNS, 91.1%; in the test on SNB-19 CNS, 95%; in the test on U251 CNS it was 92.9%; in the test on PC-3 prostate, 99.3%. Also, the growth was 103% in the test with SK-MEL-5 melanoma; 100% in the test on UACC-62 melanoma; 97.3% with LOX IMVI melanoma; 108% in the test with SK-MEL-28 melanoma; 106% in the test with SK-MEL-2 melanoma; 106% in the test with EKVX NSCLC. For the same compound, the growth was 96.8% in the test with SN12C renal; 82.4% with UO-31 renal; 117% with TK-10 renal; 96.8% in the test with ACHN renal; 88.5% with CAKI-1 renal; 112% in the test with A498 renal. For the same compound, the figures for the growth with CCRF-CEM leukemia and with MOLT-4 leukemia were 65.1% and 95.4%, respectively.
